Inconclusive results are not listed. Values without a mark were called inactive. Active and inactive are the calls of the source. Unless noted, the call rests on the fitted dose curve; in most records, active means well fitted curve in the direction sought with a large enough effect in the repeat runs; inconclusive means weak or mixed curves; inactive means no such curve, though single readings can be large; an effect the other way counts as inactive or inconclusive.

Assay [1] concerns the target Peroxisome proliferator-activated receptor delta (Homo sapiens) (UniProt Q03181). The experiment in a line: qHTS assay to identify small molecule agonists of the peroxisome proliferator-activated receptor delta (PPARd) signaling pathway (AID 743212; calls by dose curve; further: potency means the concentration at half of the fitted maximal effect). The procedure, abridged: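 Quantitative high-throughput agonist screen in a HEK293H beta-lactamase reporter line under UAS control. Compounds in DMSO, at 37 C. Fluorescence read after 2 h with FRET substrate at room temperature.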
A general note: Quantitative high-throughput screening tests each substance at several concentrations.

Assay [2] can be described thus: qHTS assay to identify small molecule antagonists of the peroxisome proliferator-activated receptor delta (PPARd) signaling pathway - cell viability counter screen (AID 743213). Further: nearly all actives have a fitted effect of over 50% in size. Summed up:
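Agonist-stimulated (L165041, 300 nM final) HEK293H PPARd UAS-bla cells are exposed to compounds for 17 h at 37 C, and ATP-based luminescence (CellTiter-Glo) from the same wells reports cytotoxicity.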

In assay [3] the target is Peroxisome proliferator-activated receptor delta (Homo sapiens) (UniProt Q03181). The assay can be described thus: qHTS assay to identify small molecule antagonists of the peroxisome proliferator-activated receptor delta (PPARd) signaling pathway (AID 743215; active means well fitted inhibition curve with a large enough effect in the signal ratio in the repeat runs, not every such curve was filed as active; the % refers to the signal ratio; further: series mostly up to about 62 µM). Summed up:
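HEK293H UAS-bla, PPARd; agonist L165041 300 nM final with cpd in DMSO; 37 C 17 h; FRET substrate, RT 2 h; fluorescence intensity.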

Assay [4] in a line: qHTS assay to identify small molecule agonists of the farnesoid-X-receptor (FXR) signaling pathway - cell viability counter screen (AID 743218). Further: nearly all actives have a fitted effect of over 45% in size. Summed up: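 Parallel cytotoxicity test: compound-treated (16 h, 37 C) HEK 293T FXR-bla reporter cells were lysed with CellTiter-Glo and luminescence recorded.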
The target in assay [5] is Bile acid receptor (Homo sapiens) (UniProt Q96RI1). The experiment in a line: qHTS assay to identify small molecule agonists of the farnesoid-X-receptor (FXR) signaling pathway (AID 743220; active means well fitted activation curve with a large enough effect in the signal ratio in the repeat runs, not every such curve was filed as active; the % refers to the signal ratio). The procedure, abridged:
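Beta-lactamase reporter under UAS control in GeneBLAzer FXR HEK 293T cells (5000/well) measured with LiveBLAzer FRET substrate after 2 h at room temperature. Compound exposure lasted 16 h at 37C.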

Assay [6] deals with Vitamin D3 receptor (Homo sapiens) (UniProt P11473). The assay can be described thus: qHTS assay to identify small molecule antagonists of the vitamin D receptor (VDR) signaling pathway (AID 743223; active means well fitted inhibition curve with a large enough effect in the signal ratio in the repeat runs, not every such curve was filed as active; the % refers to the signal ratio). Summed up: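 Beta-lactamase reporter read-out: FRET substrate fluorescence after 2 h at room temperature, following 16 h exposure of VDR-bla cells to test compound plus 3 nM (final) 1alpha,25-dihydroxyvitamin D3 agonist at 37C.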

Assay [7] in a line: qHTS assay to identify small molecule agonists of the vitamin D receptor (VDR) signaling pathway - cell viability counter screen (AID 743224). Further: series mostly up to about 63 µM; nearly all actives have a fitted effect of over 50% in size. The procedure, abridged: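 Plated VDR-bla cells (4 h, 37C) received compound, incubated 16 h, then LiveBLAzer substrate 2 h RT; CellTiter-Glo added afterwards, luminescence read at 30 min.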
Assay [8] deals with Bile acid receptor (Homo sapiens) (UniProt Q96RI1). The assay can be described thus: qHTS assay to identify small molecule antagonists of the farnesoid-X-receptor (FXR) signaling pathway (AID 743217; active means well fitted inhibition curve with a large enough effect in the signal ratio in the repeat runs, not every such curve was filed as active; the % refers to the signal ratio). The procedure, abridged:
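GeneBLAzer FXR-UAS-bla HEK 293T, CDCA-stimulated (50 uM final). Compound treatment 16 h, 37 °C. Detection: beta-lactamase cleavage of B/G FRET substrate, fluorescence.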

Assay [9] in a line: qHTS assay to identify small molecule antagonists of the farnesoid-X-receptor (FXR) signaling pathway - cell viability counter screen (AID 743221; active means well fitted cell-killing curve with a large enough effect in the repeat runs, not every such curve was filed as active; further: nearly all actives have a fitted effect of over 50% in size). The procedure, abridged: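 HEK 293T FXR-bla cells, 5 h pre-incubation; compound + CDCA 50 uM final, 16 h, 37 C; beta-lactamase FRET read first, then CellTiter-Glo luminescence, 30 min RT.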
For assay [10], the target named is Vitamin D3 receptor (Homo sapiens) (UniProt P11473). The experiment in a line: qHTS assay to identify small molecule agonists of the vitamin D receptor (VDR) signaling pathway (AID 743222; calls by dose curve). The procedure, abridged:
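In VDR-bla cells, compound-induced beta-lactamase expression is quantified by FRET substrate fluorescence. Treatment lasts 16 h at 37C; substrate develops 2 h at room temperature.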

Sequence of Bile acid receptor (Homo sapiens) (Q96RI1 whole entry, looked up): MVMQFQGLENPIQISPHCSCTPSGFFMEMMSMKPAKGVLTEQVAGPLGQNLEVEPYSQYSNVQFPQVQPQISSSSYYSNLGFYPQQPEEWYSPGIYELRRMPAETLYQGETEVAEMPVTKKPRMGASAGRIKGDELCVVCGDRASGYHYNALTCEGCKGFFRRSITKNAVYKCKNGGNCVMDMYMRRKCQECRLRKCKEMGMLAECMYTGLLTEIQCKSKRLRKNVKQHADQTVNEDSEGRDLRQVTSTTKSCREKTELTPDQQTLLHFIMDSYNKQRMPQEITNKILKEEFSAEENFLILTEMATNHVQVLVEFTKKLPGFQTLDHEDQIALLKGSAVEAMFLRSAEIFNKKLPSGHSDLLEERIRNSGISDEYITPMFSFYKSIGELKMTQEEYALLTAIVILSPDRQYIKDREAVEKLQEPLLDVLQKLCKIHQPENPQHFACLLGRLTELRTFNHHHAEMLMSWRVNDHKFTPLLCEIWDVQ
Sequence of Vitamin D3 receptor (Homo sapiens) (P11473 whole entry, looked up): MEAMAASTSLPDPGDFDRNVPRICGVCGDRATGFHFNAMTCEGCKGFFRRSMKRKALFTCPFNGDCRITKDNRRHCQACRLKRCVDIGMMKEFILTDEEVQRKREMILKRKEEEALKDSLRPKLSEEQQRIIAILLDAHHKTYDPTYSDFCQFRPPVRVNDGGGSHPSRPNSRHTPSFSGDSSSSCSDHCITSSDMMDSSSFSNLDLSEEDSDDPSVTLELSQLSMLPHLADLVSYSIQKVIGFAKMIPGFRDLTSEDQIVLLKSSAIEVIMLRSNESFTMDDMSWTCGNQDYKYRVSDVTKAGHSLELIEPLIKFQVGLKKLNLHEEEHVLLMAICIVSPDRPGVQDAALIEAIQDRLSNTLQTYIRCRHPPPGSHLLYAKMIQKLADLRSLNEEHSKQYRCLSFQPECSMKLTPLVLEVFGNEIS
Sequence of Peroxisome proliferator-activated receptor delta (Homo sapiens) (Q03181 whole entry, looked up): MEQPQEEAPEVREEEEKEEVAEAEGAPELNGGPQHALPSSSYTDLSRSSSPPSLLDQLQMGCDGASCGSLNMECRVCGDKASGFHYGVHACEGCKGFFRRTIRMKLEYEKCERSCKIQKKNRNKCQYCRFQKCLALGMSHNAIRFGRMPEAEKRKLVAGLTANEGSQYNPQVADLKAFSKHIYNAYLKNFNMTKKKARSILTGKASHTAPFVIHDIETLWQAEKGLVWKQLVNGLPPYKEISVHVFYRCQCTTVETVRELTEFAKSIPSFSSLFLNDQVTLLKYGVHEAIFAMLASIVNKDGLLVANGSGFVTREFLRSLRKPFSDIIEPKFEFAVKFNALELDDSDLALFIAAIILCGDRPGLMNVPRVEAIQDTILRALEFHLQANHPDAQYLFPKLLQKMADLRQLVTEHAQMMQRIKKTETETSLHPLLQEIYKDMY

`CC(=O)Nc1cccc(N)c1`: the Potency result in [1], in [2] and in assay [4] was “inactive” in each case. Moreover, the molecule was classed as inactive in assay [3], in assay [5], in assay [6] and in assay [7].
Regarding `CC(C)=CCC/C(C)=C/C=N/O`, the Potency entry in [1], in assay [2] and in [4] was “inactive” throughout. The result in [3], in assay [8], in assay [5] and in assay [6] was inactive.
Regarding `Clc1cccc(C(c2ccc3nc[nH]c3c2)n2ccnc2)c1` (stereo not given), the Potency result in assay [1], in assay [2], in assay [4] and in assay [9] was “inactive” throughout. In addition, the molecule was called inactive in [3], in [5], in assay [10], in [6] and in assay [7].
With `O=C1c2ccccc2C(=O)c2c1ccc(O)c2O`, the Potency result in [1], in assay [2], in [4] and in assay [9] was “inactive” in each case. The molecule was classed as inactive in assay [3].
Take `c1ccc(CCNc2nc(-c3ccccc3)cs2)cc1`: the Potency entry in assay [1], in [2], in assay [4] and in assay [9] was “inactive” throughout. Besides, the molecule was called inactive in [3], in assay [10] and in assay [6].
With `CCCCCCCCNC`, the Potency result in assay [1], in assay [2], in [4] and in [9] was “inactive” each time. The molecule was called inactive in [3], in assay [8], in assay [5], in assay [10], in assay [6] and in assay [7].
Take `Cc1ccc(NC=O)c(C)c1`: the Potency entry in assay [1], in assay [2] and in assay [4] was “inactive” each time. Further, the molecule was classed as inactive in assay [3], in assay [8], in assay [5], in assay [10], in assay [6] and in assay [7].
In the case of `CC(C)CC(C)(C)C`, the Potency entry in assay [1], in assay [2], in assay [4] and in assay [9] was “inactive” throughout. Also, the result in assay [3], in [10] and in [6] was inactive.
Take `Cc1ccccc1CCO`: the Potency result in [1], in [2] and in assay [9] was “inactive” in each case. Besides, the molecule was called inactive in [3], in [8], in assay [5], in [10], in assay [6] and in [7].
For `CC(C)CCCCCCCOC(=O)c1ccc(C(=O)OCCCCCCCC(C)C)c(C(=O)OCCCCCCCC(C)C)c1`, the Potency entry in assay [1], in [2], in assay [4] and in assay [9] was “inactive” each time. Moreover, the molecule was classed as inactive in assay [3] and in [10].
`O=C1C=CCCC1`: the Potency entry in [1], in [2], in assay [4] and in [9] was “inactive” throughout. Further, the molecule was called inactive in assay [3], in assay [5] and in assay [7].
Turning to `NC(=O)c1cc[n+](CC2=C(C(=O)[O-])N3C(=O)[C@@H](NC(=O)Cc4cccs4)[C@H]3SC2)cc1`, the Potency entry in assay [1], in assay [2], in [4] and in [9] was “inactive” throughout. In addition, the molecule was called inactive in [3], in assay [8], in assay [5], in assay [10] and in assay [7].
Take `O=c1[nH][nH]c2ccccc12`: the Potency entry in assay [1], in [2] and in assay [4] was “inactive” throughout. The result in [3], in assay [5], in [10], in assay [6] and in assay [7] was inactive.
Take `CCCCCCCCCCCCCCCCC(=O)O`: the Potency entry in assay [1], in assay [2], in [4] and in [9] was “inactive” throughout. Further, the outcome in assay [3], in assay [5], in [10] and in assay [7] was inactive.
In the case of `O=C(OC1C[C@H]2CC[C@@H](C1)[N+]21CCCC1)C(O)(c1ccccc1)c1ccccc1` (stereo not given in full), the Potency entry in assay [1], in [2], in assay [4] and in assay [9] was “inactive” throughout. The molecule was classed as inactive in assay [3], in assay [10] and in [6].
For the molecule `O=C(O)c1ccc2cc(O)ccc2c1`, the Potency result in assay [1], in assay [2], in [4] and in assay [9] was “inactive” each time. Moreover, the outcome in assay [3], in [8], in assay [5], in assay [6] and in assay [7] was inactive.
For the molecule `Clc1ccccc1-c1nc(-c2ccncc2)no1`, the Potency result in assay [1], in [2], in [4] and in assay [9] was “inactive” in each case. Also, the outcome in assay [3], in [8], in assay [5] and in [7] was inactive.
For the molecule `CC1(C)[C@@H]2CC[C@]3(C2)[C@@H]1C(=O)CCC3(C)C`, the Potency entry in assay [1], in assay [2] and in assay [4] was “inactive” each time. Moreover, the result in assay [3], in assay [5], in assay [10], in assay [6] and in [7] was inactive.
Turning to `CC(C)(C)c1ccc(CCC=O)cc1`, the Potency entry in assay [1] and in assay [2] was “inactive” in each case. Also, the molecule was called inactive in [3], in assay [8], in assay [5], in assay [10] and in [7].
On to `CC1(C)CC(O)CC(C)(C)N1[O]`, for which the Potency result in [1], in [2], in assay [4] and in [9] was “inactive” each time. Moreover, the call in assay [3], in assay [8], in assay [5], in [6] and in [7] was inactive.
On to `Sc1nc(S)nc(S)n1`, for which the Potency result in [1], in assay [2], in assay [4] and in assay [9] was “inactive” throughout. Moreover, the call in assay [3], in assay [8], in assay [5] and in assay [7] was inactive.
Consider `O=C(O)c1ccncc1`, for which the Potency result in [1], in assay [2], in [4] and in assay [9] was “inactive” in each case. Also, the result in assay [3], in assay [8], in assay [5], in [10], in assay [6] and in assay [7] was inactive.
`c1ccc(-c2ccc(-c3ccccc3)cc2)cc1`: the Potency entry in [1], in [2], in assay [4] and in assay [9] was “inactive” in each case. Further, the molecule was classed as inactive in [3], in assay [8], in [5], in assay [6] and in assay [7].
In the case of `NC(=O)c1ccccc1C(N)=O`, the Potency entry in assay [1], in assay [2], in [4] and in [9] was “inactive” throughout. In addition, the result in assay [3], in assay [5], in assay [10], in assay [6] and in assay [7] was inactive.
Consider `CCCC(=O)OCc1ccccc1`, for which the Potency entry in [1], in assay [2] and in assay [4] was “inactive” in each case. Moreover, the result in [3], in assay [5], in assay [10] and in [7] was inactive.
For `Oc1ccc(CCNCCCCCCNCCc2ccccc2)cc1O`, the Potency result in assay [1], in [2], in assay [4] and in assay [9] was “inactive” throughout. Moreover, the molecule was called inactive in assay [3], in assay [5] and in [6].
With `CC1=C(C)C(=O)C(C(CCCCCC(=O)O)c2ccccc2)=C(C)C1=O` (stereo not given), the Potency in [1] is 29.8 µM (active). In addition, the Potency result in assay [2], in assay [4] and in [9] was “inactive” throughout. The molecule was called inactive in assay [3], in assay [8], in assay [5], in [10] and in assay [7].

The values above are taken from PubChem BioAssay (Tox21).
